Test results: PubChem BioAssay (NCI)
About 79,000 compounds went through this panel and 15% of them were active in at least one assay; those are over-represented in the sample as a whole. A number with no mark means an inactive call. Activity calls are given as the source filed them. Cut-off read from the data, not from the text of the source: active = growth inhibition above about 70%; inactive = the rest.

Columns and labels:
[1] = NCI Yeast Anticancer Drug Screen. Data for the rad50 strain (AID 155);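 note: 0% = growth of vehicle-only cultures of the same strain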; conditions: S. cerevisiae rad50 strain growth inhibition, stronger effect = higher value
Summary of the method: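 Genetically altered yeast (DNA repair pathway); compound treatment; growth inhibition vs vehicle ctrl.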

[2] = NCI Yeast Anticancer Drug Screen. Data for the mec2-1 strain (AID 157); conditions: S. cerevisiae mec2-1 strain, stronger effect = higher value
Summary of the method: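 Cells of the genetically defined mec2-1 yeast strain are incubated with test compound. Inhibition of growth is calculated against vehicle-treated controls.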

[3] = NCI Yeast Anticancer Drug Screen. Data for the sgs1 mgt1 strain (AID 161);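 note: 0% = growth of cultures given vehicle only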; conditions: S. cerevisiae sgs1 mgt1 strain, stronger effect = higher value
Summary of the method: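 Mutant yeast exposed to compound; growth scored against vehicle-only wells.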

[4] = NCI Yeast Anticancer Drug Screen. Data for the cln2 rad14 strain (AID 165);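 note: 0% = growth equal to vehicle treated cultures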; conditions: S. cerevisiae cln2 rad14 strain, stronger effect = higher value
Summary of the method: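 The screen exposed genetically defined yeast (cln2 rad14) to test compounds and scored growth inhibition relative to vehicle-treated controls.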

[5] = NCI Yeast Anticancer Drug Screen. Data for the bub3 strain (AID 167); conditions: S. cerevisiae bub3 mutant strain, stronger effect = higher value
Summary of the method: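 Yeast carrying a defined mutation is treated with each compound, and growth is compared with that of vehicle-exposed cells to give inhibition.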

[6] = NCI Yeast Anticancer Drug Screen. Data for the mlh1 rad18 strain (AID 175); conditions: S. cerevisiae mlh1 rad18 strain growth inhibition, stronger effect = higher value
Summary of the method: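 Compound-treated yeast growth, normalised to vehicle controls. Strain bears defined DNA repair mutations.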

[7] = at 5.0 µM (retest, dose inferred, filed as 0.5)
[8] = at 50.0 µM (retest, dose inferred, filed as 5.0)

N=C(N)c1ccc(OCCCCOc2ccc(N)cc2Cl)cc1
growth inhibition [1, 7]: -36%
growth inhibition [1, 8]: 89% (active)
growth inhibition ([1]; at 50.0 µM): 54.5%
growth inhibition [2, 7]: -2%
growth inhibition [2, 8]: 79% (active)
growth inhibition ([2]; at 50.0 µM): 7.85%
growth inhibition [3, 7]: 3%
growth inhibition [3, 8]: 98% (active)
growth inhibition ([3]; at 50.0 µM): 44.4%
growth inhibition [4, 7]: -2%
growth inhibition [4, 8]: 38%
growth inhibition ([4]; at 50.0 µM): -16.9%
growth inhibition [5, 7]: 0%
growth inhibition [5, 8]: 97% (active)
growth inhibition ([5]; at 50.0 µM): 0.65%
growth inhibition [6, 7]: 17%
growth inhibition [6, 8]: 98% (active)
growth inhibition ([6]; at 50.0 µM): 58.6%

O=C1c2cccc3cc([N+](=O)[O-])cc(c23)C(=O)N1O
growth inhibition [1, 7]: 34%
growth inhibition [1, 8]: 56%
growth inhibition ([1]; at 50.0 µM): 82.7% (active)
growth inhibition [2, 7]: 15%
growth inhibition [2, 8]: 32%
growth inhibition ([2]; at 50.0 µM): 91.3% (active)
growth inhibition [3, 7]: 13%
growth inhibition [3, 8]: 37%
growth inhibition ([3]; at 50.0 µM): 81.2% (active)
growth inhibition [4, 7]: 20%
growth inhibition [4, 8]: 35%
growth inhibition ([4]; at 50.0 µM): 32.4%
growth inhibition [5, 7]: 18%
growth inhibition [5, 8]: 64%
growth inhibition ([5]; at 50.0 µM): 70.5% (active)
growth inhibition [6, 7]: 31%
growth inhibition [6, 8]: 71% (active)
growth inhibition ([6]; at 50.0 µM): 80.7% (active)

CCCCCCC(OCCC)OCCC
growth inhibition [1, 7]: -4%
growth inhibition [1, 8]: -3%
growth inhibition ([1]; at 50.0 µM): 35.8%
growth inhibition [2, 7]: -28%
growth inhibition [2, 8]: -1%
growth inhibition ([2]; at 50.0 µM): -15.6%
growth inhibition [3, 7]: -3%
growth inhibition [3, 8]: -1%
growth inhibition ([3]; at 50.0 µM): 5%
growth inhibition [4, 7]: -2%
growth inhibition [4, 8]: 1%
growth inhibition ([4]; at 50.0 µM): 74% (active)
growth inhibition [5, 7]: -10%
growth inhibition [5, 8]: -6%
growth inhibition ([5]; at 50.0 µM): -0.5%
growth inhibition [6, 7]: -2%
growth inhibition [6, 8]: -1%
growth inhibition ([6]; at 50.0 µM): 38.4%

CCCCCCN(CCCCCC)CCCC(O)c1cccc2ccccc12 (stereo not given)
growth inhibition [1, 7]: -2%
growth inhibition [1, 8]: -5%
growth inhibition ([1]; at 50.0 µM): 99.2% (active)
growth inhibition [2, 7]: 2%
growth inhibition [2, 8]: 2%
growth inhibition ([2]; at 50.0 µM): 99.3% (active)
growth inhibition [3, 7]: 0%
growth inhibition [3, 8]: 1%
growth inhibition ([3]; at 50.0 µM): 99.2% (active)
growth inhibition [4, 7]: 0%
growth inhibition [4, 8]: -3%
growth inhibition ([4]; at 50.0 µM): 99.2% (active)
growth inhibition [5, 7]: -2%
growth inhibition [5, 8]: 2%
growth inhibition ([5]; at 50.0 µM): 97% (active)
growth inhibition [6, 7]: 1%
growth inhibition [6, 8]: -3%
growth inhibition ([6]; at 50.0 µM): 99.2% (active)

Cc1ccc(CC2(C(=O)O)Cc3ccc(C)cc3C2)cc1 (stereo not given)
growth inhibition [1, 7]: -1%
growth inhibition [1, 8]: 100% (active)
growth inhibition ([1]; at 50.0 µM): 78.3% (active)
growth inhibition [2, 7]: -12%
growth inhibition [2, 8]: 100% (active)
growth inhibition ([2]; at 50.0 µM): 86.3% (active)
growth inhibition [3, 7]: -10%
growth inhibition [3, 8]: 100% (active)
growth inhibition ([3]; at 50.0 µM): 89.3% (active)
growth inhibition [4, 7]: 1%
growth inhibition [4, 8]: 100% (active)
growth inhibition ([4]; at 50.0 µM): 91.2% (active)
growth inhibition [5, 7]: 6%
growth inhibition [5, 8]: 100% (active)
growth inhibition ([5]; at 50.0 µM): 91% (active)
growth inhibition [6, 7]: 5%
growth inhibition [6, 8]: 99% (active)
growth inhibition ([6]; at 50.0 µM): 92.3% (active)

O=C(NNc1nc(-c2ccccc2)cs1)C(F)(F)F
growth inhibition [1, 7]: 83% (active)
growth inhibition [1, 8]: 97% (active)
growth inhibition ([1]; at 50.0 µM): 86.8% (active)
growth inhibition [2, 7]: 74% (active)
growth inhibition [2, 8]: 98% (active)
growth inhibition ([2]; at 50.0 µM): 89.7% (active)
growth inhibition [3, 7]: 91% (active)
growth inhibition [3, 8]: 99% (active)
growth inhibition ([3]; at 50.0 µM): 87.5% (active)
growth inhibition [4, 7]: 50%
growth inhibition [4, 8]: 91% (active)
growth inhibition ([4]; at 50.0 µM): 87% (active)
growth inhibition [5, 7]: 97% (active)
growth inhibition [5, 8]: 99% (active)
growth inhibition ([5]; at 50.0 µM): 85.7% (active)
growth inhibition [6, 7]: 93% (active)
growth inhibition [6, 8]: 94% (active)
growth inhibition ([6]; at 50.0 µM): 91.2% (active)

CCCCCC(CN(C)C)C(O)/C=C\c1ccccc1 (stereo not given)
growth inhibition [1, 7]: 0%
growth inhibition [1, 8]: -8%
growth inhibition ([1]; at 50.0 µM): 74.7% (active)
growth inhibition [2, 7]: -1%
growth inhibition [2, 8]: -4%
growth inhibition ([2]; at 50.0 µM): 48.6%
growth inhibition [3, 7]: -10%
growth inhibition [3, 8]: -22%
growth inhibition ([3]; at 50.0 µM): 72.1% (active)
growth inhibition [4, 7]: -1%
growth inhibition [4, 8]: -6%
growth inhibition ([4]; at 50.0 µM): 4.9%
growth inhibition [5, 7]: -2%
growth inhibition [5, 8]: -10%
growth inhibition ([5]; at 50.0 µM): 1.6%
growth inhibition [6, 7]: 8%
growth inhibition [6, 8]: -9%
growth inhibition ([6]; at 50.0 µM): 68.5%

CCCCCCCCCCCCNC(=O)NCC(OCC)OCC
growth inhibition [1, 7]: -3%
growth inhibition [1, 8]: 96% (active)
growth inhibition ([1]; at 50.0 µM): 89.3% (active)
growth inhibition [2, 7]: 2%
growth inhibition [2, 8]: 97% (active)
growth inhibition ([2]; at 50.0 µM): 91.5% (active)
growth inhibition [3, 7]: 13%
growth inhibition [3, 8]: 95% (active)
growth inhibition ([3]; at 50.0 µM): 92.3% (active)
growth inhibition [4, 7]: 28%
growth inhibition [4, 8]: 95% (active)
growth inhibition ([4]; at 50.0 µM): 83.3% (active)
growth inhibition [5, 7]: 12%
growth inhibition [5, 8]: 97% (active)
growth inhibition ([5]; at 50.0 µM): 91.8% (active)
growth inhibition [6, 7]: -19%
growth inhibition [6, 8]: 96% (active)
growth inhibition ([6]; at 50.0 µM): 90.3% (active)

Cc1ccc(S(=O)(=O)N/N=C2/CCC3(O)CC2(C)CCC2[C@H]3CC2(C)C)cc1 (stereo not given in full)
growth inhibition [1, 7]: 17%
growth inhibition [1, 8]: 72% (active)
growth inhibition ([1]; at 50.0 µM): 66.7%
growth inhibition [2, 7]: -7%
growth inhibition [2, 8]: 83% (active)
growth inhibition ([2]; at 50.0 µM): 57.2%
growth inhibition [3, 7]: 1%
growth inhibition [3, 8]: 54%
growth inhibition ([3]; at 50.0 µM): 70.2% (active)
growth inhibition [4, 7]: 13%
growth inhibition [4, 8]: 69%
growth inhibition ([4]; at 50.0 µM): 83.8% (active)
growth inhibition [5, 7]: 2%
growth inhibition [5, 8]: 86% (active)
growth inhibition ([5]; at 50.0 µM): 75% (active)
growth inhibition [6, 7]: 5%
growth inhibition [6, 8]: 88% (active)
growth inhibition ([6]; at 50.0 µM): 70.7% (active)

O=C(O)/C=C/c1ccc(Cl)c(Cl)c1
growth inhibition [1, 7]: 9%
growth inhibition [1, 8]: 83% (active)
growth inhibition ([1]; at 50.0 µM): 93.1% (active)
growth inhibition [2, 7]: -15%
growth inhibition [2, 8]: 55%
growth inhibition ([2]; at 50.0 µM): 64.3%
growth inhibition [3, 7]: 11%
growth inhibition [3, 8]: 59%
growth inhibition ([3]; at 50.0 µM): 55.1%
growth inhibition [4, 7]: 19%
growth inhibition [4, 8]: 45%
growth inhibition ([4]; at 50.0 µM): 63.5%
growth inhibition [5, 7]: -1%
growth inhibition [5, 8]: 77% (active)
growth inhibition ([5]; at 50.0 µM): 86.8% (active)
growth inhibition [6, 7]: -17%
growth inhibition [6, 8]: 90% (active)
growth inhibition ([6]; at 50.0 µM): 92.9% (active)
